Source: PubChem (National Center for Advancing Translational Sciences (NCATS))
D1 antagonist: Antagonist of Human D 1 Dopamine Receptor: qHTS; D(1A) dopamine receptor (Homo sapiens), P21728; HEK293 TREx D1 cells, calcium flux, dopamine EC80; stronger effect = lower value; activity change, negative = inhibition, % at 10 µM; hit rate 3.2% among 360,000; in the data active means activity change below about -30%; further: on the % scale 0 is the no-effect control and ±100 the full control effect
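Tetracycline-induced HEK293 T-REx cells with force-coupled D1 receptor were loaded with a no-wash calcium dye. Compound was added after a 10 s baseline and read kinetically for 180 s; EC80 dopamine was then added and calcium flux followed another 180 s.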
TRHR agonist: qHTS for Small Molecule Agonists and Allosteric Enhancers of Human TRH Receptor: Primary Screen for Agonists. activation, % at 2 µM. TRHR cells, calcium flux fluo-8, FDSS agonist mode. hit rate 0.18% among 360,000; further: 0% is about no effect
Target sequence (P34981 whole entry, looked up): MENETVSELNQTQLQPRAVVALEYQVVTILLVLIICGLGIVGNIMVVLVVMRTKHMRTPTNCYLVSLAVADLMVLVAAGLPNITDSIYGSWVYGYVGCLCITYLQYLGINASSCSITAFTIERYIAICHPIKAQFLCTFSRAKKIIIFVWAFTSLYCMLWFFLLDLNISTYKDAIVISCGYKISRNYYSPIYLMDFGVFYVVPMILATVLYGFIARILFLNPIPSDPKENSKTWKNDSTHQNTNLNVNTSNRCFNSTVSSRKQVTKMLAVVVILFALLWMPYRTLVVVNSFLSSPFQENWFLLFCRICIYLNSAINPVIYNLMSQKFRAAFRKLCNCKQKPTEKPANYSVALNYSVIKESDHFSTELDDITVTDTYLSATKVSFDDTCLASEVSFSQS
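Agonist-mode FDSS calcium read (Ex 480/Em 530, 1 s cycles) in 1536-well TRHR cells with fluo-8 dye, after 10-cycle baseline and 23 nL compound addition; TRH at EC20 (10 nM final) added afterwards for the enhancer phase.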
Glioma ERSR ind: qHTS for Inducers of the Endoplasmic Reticulum Stress Response (ERSR) in Human Glioma: qHTS. U87-MG GRP78 promoter luciferase reporter, 16 h. Potency, µM, for the others: at the highest dose activation, hits mostly activators. hit rate 0.02% among 420,000; active means well fitted activation curve with a large enough effect; further: potency means the concentration at half of the fitted maximal effect; series mostly up to about 76 µM; % of control where 0% means no effect; nearly all actives have a fitted effect of over 35% in size
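Stably transfected U87-MG glioma cells carrying a GRP78-based luciferase sensor; 16 h compound incubation. Luminescence end-point read 10 min after Bright-Glo addition at room temperature.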
D1 potentiator: Potentiators of Human D1 Dopamine Receptor: qHTS; HEK293 TREx D1 cells, calcium flux, dopamine EC20 potentiation; potentiation, % at 10 µM; hit rate 0.036% among 360,000; AID 504651, 2011; in the data active means potentiation above about 30%; further: 0% is about no effect
D1 agonist: Allosteric Agonists of the Human D1 Dopamine Receptor: qHTS; activation, % at 2 µM; D(1A) dopamine receptor (Homo sapiens), P21728; hit rate 1% among 360,000; AID 504660, 2011; HEK293 T-REx D1 cells, calcium flux, agonist mode; further: 0% is about no effect
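Tetracycline-induced HEK293 TREx D1 cells, force-coupled to calcium signalling, were dye-loaded with a no-wash calcium kit. Compound was pin-added after a 10 s baseline. Fluorescence was read kinetically at 1 cycle/s for 180 s, with calcium rises flagged as agonism.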
TRHR PAM: qHTS for Small Molecule Agonists and Allosteric Enhancers of Human TRH Receptor: Primary Screen for Enhancers | hit rate 0.66% among 360,000 | Thyrotropin-releasing hormone receptor (Homo sapiens), P34981 | enhancement, % at 2 µM | TRHR cells, fluo-8 calcium fluorescence, EC20 TRH enhancement | AID 493056, 2011; in the data active means enhancement above about 30%; further: 0% is about no effect
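Enhancer read-out: after compound pinning and an initial kinetic agonist-mode read, an EC20 of TRH (10 nM final) was injected and fluo-8 calcium signal (Ex 480/Em 530) followed at 1 s/cycle for 100 cycles in TRHR-expressing cells.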
The depositor's hits bear a star; ? = inconclusive; . = no result given. In the library only some 4% were active in any assay of this set; here they are far more common. Unless noted, no stated cut-off is given here; in the data, active means activation above about 30%; inactive means the rest.

SMILES	D1 antagonist	TRHR agonist	Glioma ERSR ind	D1 potentiator	D1 agonist	TRHR PAM
CC(C)(C)NC(=S)Nc1cccc(C(F)(F)F)c1	-1	-1	-3%	-9	31*	8
CCOc1ccc(CN2C(=O)CCC2(C)C(=O)NCc2cccnc2)cc1 (configuration not stated)	-30*	0	-6%	-8	3	-1
CC(C)c1nnc(NC(=O)CCC(=O)N2CCN(Cc3ccc(F)cc3)CC2)s1	2	1	4%	2	0	-1
CCc1ccccc1NS(=O)(=O)c1ccc2c(c1)NC(=O)CC(=O)N2	3	0	-4%	-4	3	3
CCn1c(CNC(=O)c2ccco2)nnc1SCC(=O)c1ccc(F)cc1	4	0	-4%	.	3	8
Cc1ccccc1NS(=O)(=O)c1ccc(C(=O)NCC(c2ccco2)N2CCCCC2)cc1 (configuration not stated)	-6	-1	-4%	-3	15	-1
CCCC1C(C(=O)OCC)=C(C)NC(C)=C1C(=O)OCC	-50*	0	-6%	-19	2	-2
Cc1cc(NC(=O)CCSc2ccccc2)ccc1Br	-30*	0	0%	-9	5	18
COc1ccc(S(=O)(=O)Nc2c(NC3CCCCC3)c3ccccc3oc2=O)cc1	-31*	0	-3%	-8	0	-1
CC(=O)Oc1ccc(-c2cccc(C(=O)OCC(=O)N(C)c3ccccc3)c2)cc1	-84*	1	-3%	-4	5	6
CCc1nnc(NC(=O)CSc2nc3cc(OC)c(OC)cc3cc2C)s1	-1	0	-3%	-6	9	12
CSc1cccc(CN2CCC(CO)(Cc3cccc(C(F)(F)F)c3)CC2)c1	13	6	-11%	-1	41*	-9
CCCCC1=NN(C(=O)c2ccco2)C(O)(C(F)(F)F)C1 (configuration not stated)	0	-1	0%	-3	1	36*
Cc1ccc(Cn2c(CN3CCC(C(=O)NCCc4ccccc4)CC3)cc3ccccc32)cc1	9	1	-3%	-3	43*	14
CCCCN1C(=O)/C(=C2/Sc3ccccc3N2C)S/C1=N\c1ncn[nH]1	-54*	2	9%	-4	3	-6
CC1CN(c2ccc([N+](=O)[O-])cc2F)CCN1C(=O)c1ccco1 (configuration not stated)	-10	0	-6%	-1	5	9
CC(=O)Nc1ccc(/C=N/N2C(=O)NC(C)(c3ccc(OC(F)F)cc3)C2=O)cc1 (configuration not stated)	-50*	8	18%	-12	96*	-8
Cc1cc(C)n(CC(C)Nc2nc3nonc3nc2N2CCCCC2)n1 (configuration not stated)	-9	-1	-1%	0	0	-5
Cc1noc(NS(=O)(=O)c2ccc(NC(=O)Nc3ccc(Cl)c(Cl)c3)cc2)c1C	-47*	1	11%	-13	33*	4
CC(=O)c1ccc(NC(=S)NC(=O)Cc2ccc(Cl)cc2)cc1	-1	9	4%	3	41*	-5
Cc1ccc(N2CC(C(=O)Nc3ccccc3N3CCCC3)CC2=O)cc1 (configuration not stated)	-30	0	-2%	4	1	-3
Cc1cc(/N=C/C=C2/N(C)c3ccccc3C2(C)C)n(CCC#N)n1	.	.	2%	.	.	.
O=C(Cc1csc(NC(=O)Nc2cccc(Cl)c2)n1)NCc1ccccn1	-31*	0	2%	-5	7	5
CCCC[n+]1ccn(-c2nc3ccccc3nc2[N-]S(=O)(=O)c2ccc(Cl)cc2)c1	-40*	0	-1%	13	6	3
Cc1ccccc1-c1noc(-c2ccccc2C(=O)NCc2ccco2)n1	1	0	0%	-4	12	4
SMILES	D1 antagonist	TRHR agonist	Glioma ERSR ind	D1 potentiator	D1 agonist	TRHR PAM
O=S(=O)(NCc1nc2cccnc2n1Cc1ccccc1Cl)c1ccc2c(c1)CCCC2	-5	0	-3%	1	5	2
CC(OC(=O)c1cc(Br)ccc1O)C(=O)NC1(C#N)CCCCC1 (configuration not stated)	-13	3	-3%	-7	36*	-1
COc1ccc(N(C(=O)c2ccco2)S(=O)(=O)c2cc(OC)ccc2OC)cc1	-35*	-1	40µM*	-18	4	-10
CCOc1ccc(CN2CCN(C3CCSCC3)CC2CCO)cc1 (configuration not stated)	5	0	-4%	-5	1	41*
CCOC(=O)CSc1nc2ccc(NC(=O)c3ccc(Cl)cc3)cc2s1	-22	2	12%	-1	11	0
Cc1noc2ncnc(N3CCN(c4ccc(F)cc4)CC3)c12	-5	0	-1%	-2	10	-3
O=C(NCc1ccccn1)C1CCC(CNS(=O)(=O)c2cccc3nsnc23)CC1 (configuration not stated)	22	1	7%	-2	7	-6
COc1ccc(CCNC(=O)COC(=O)Cn2cnc3ccccc32)cc1OC	0	0	-7%	1	-1	2
COc1ccc(Br)c(C(=O)N(C)CC(=O)Nc2ccc(N3CCOCC3)cc2)c1	-51*	0	-4%	-3	0	9
COc1cccc(CC2CC(=O)N(CCc3ccc4c(c3)OCO4)C2=O)c1 (configuration not stated)	-22	0	0%	-5	34*	13
COc1cccc(CN(C)CC(=O)Nc2ccccc2C(=O)Nc2ccccc2)c1OC	12	0	0%	-4	9	5
Cn1c2cc(Br)sc2c2cnn(Cc3c(F)cccc3Cl)c(=O)c21	-94*	0	0%	0	0	14
Cc1ccccc1OCC(=O)N(Cc1cccs1)C1CCS(=O)(=O)C1 (configuration not stated)	-6	0	-2%	-5	2	24
COc1cccc(OCCNC(=O)c2ccccc2Sc2ccccc2C#N)c1	-15	0	-3%	-1	5	-4
COc1ccc(/C=C2/SC(c3ccc(C)cc3)=NC2=O)cc1OC	-2	6	?	1	6	3
CCOc1cc(C(=O)Nc2ccccc2N2CCN(S(C)(=O)=O)CC2)cc(OCC)c1OCC	-64*	0	-2%	-4	1	-1
